# “And” between values parts separate entries of the source, which are not always exact repeats. Equal values may be shown once. Values without a mark were called inactive. Records with an inconclusive call do not appear. A call without a number means that no potency is given here. The source made the active and inactive calls. Unless noted, the call rests on the fitted dose curve; in most records, active means well fitted curve in the direction sought with a large enough effect in the repeat runs; inconclusive means weak or mixed curves; inactive means no such curve, though single readings can be large; an effect the other way counts as inactive or inconclusive.
# Tests used:
# [1] = qHTS assay to identify small molecule agonists of the hypoxia (HIF-1) signaling pathway - cell viability counter screen (AID 1224844; calls by dose curve; further: nearly all actives have a fitted effect of over 50% in size)
# Procedure, shortened: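 Viability counter screen: HRE-bla ME-180 cells plated 5 hrs before compound addition, treated 17 hrs at 37C and 5% CO2, then CellTiter-Glo added after the FRET reporter read; luminescence after 30 min.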
# [2] = qHTS assay to identify small molecule agonists of the hypoxia (HIF-1) signaling pathway (AID 1224846; active means well fitted activation curve with a large enough effect in the signal ratio in the repeat runs, not every such curve was filed as active; the % refers to the signal ratio)
# Procedure, shortened: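 Agonist mode reporter screen. ME-180 cells stably expressing bla under HRE control received test compounds in DMSO for 17 hrs (37C, 5% CO2), and beta-lactamase activity was then detected with the CCF4-AM FRET substrate.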
# [3] = qHTS assay to identify small molecule agonists of H2AX - cell viability counter screen (AID 1224847; calls by dose curve; further: top concentration of the series differs between compounds; nearly all actives have a fitted effect of over 30% in size)
# Procedure, shortened: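 For this counter screen, overnight-attached CHO-K1 cells received test compounds (15 concentrations, 0.76% DMSO final); 3 hr later at 37C, CellTiter-Glo reagent was added and luminescence recorded after 30 min at room temperature.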
# [4] = qHTS assay to identify small molecule antagonists of the estrogen related receptor (ERR) signaling pathway from Tox21 library (AID 1224848); further: nearly all actives have a fitted effect of over 50% in size
# Procedure, shortened: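 First, 2,000 ERR cells per well were plated and held 6 h at 37 C/5% CO2. Next, compounds in DMSO were pinned in and left 18 h at 37 C. Finally, ONE-Glo was added and luminescence read after 30 min at room temperature.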
# [5] = qHTS RealTime-Glo MT Cell Viability Assay in HepG2 cells - 24 hour (AID 1224867); further: nearly all actives have a fitted effect of over 50% in size
# Procedure, shortened: (§1)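 Viability was tracked continuously by NanoLuc luminescence from prosubstrate reduced by living HepG2 cells, at successive time points over 40 h of compound exposure. Cells with reagent were preincubated 5 h at 37 °C before compound addition.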
# [6] = qHTS RealTime-Glo MT Cell Viability Assay in HEK293 cells - 32 hour (AID 1224868); further: top concentration of the series differs between compounds; nearly all actives have a fitted effect of over 50% in size
# Procedure, shortened: (§2)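 Viability tracked continuously by luminescence as live cells reduce a prosubstrate for NanoLuc; HEK293 cells preincubated 5 h, compound-treated at 37 C, and read at 0, 8, 16, 24, 32 and 40 h.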
# [7] = A CellTox Green Cytotoxicity Assay to monitor cytotoxicity in HEK293 cells - 0 hour (AID 1224869); further: nearly all actives have a fitted effect of over 50% in size
# Procedure, shortened: (§3)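 Dead-cell fluorescence measured kinetically: asymmetric cyanine dye, HEK293, 600 cells/well, 5 h settle, 23 nL cpd/DMSO, 37 C, reads 0–40 h every 8 h.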
# [8] = qHTS RealTime-Glo MT Cell Viability Assay in HepG2 cells - 40 hour (AID 1224870); further: nearly all actives have a fitted effect of over 50% in size
# Procedure, shortened: (§4)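 HepG2 cells mixed with RealTime-Glo MT reagents (NanoLuc plus cell-permeant prosubstrate) were seeded at 600 cells/well, incubated 5 h at 37 C/5% CO2, then pinned with compounds in DMSO; nonlytic luminescence tracked viability during 40 h treatment.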
# [9] = A CellTox Green Cytotoxicity Assay to monitor cytotoxicity in HEK293 cells - 40 hour (AID 1224871); further: nearly all actives have a fitted effect of over 45% in size; further: potency means the concentration at half of the fitted maximal effect
# Procedure, shortened: as §3
# [10] = qHTS RealTime-Glo MT Cell Viability Assay in HEK293 cells - 16 hour (AID 1224872)
# Procedure, shortened: as §2
# [11] = qHTS RealTime-Glo MT Cell Viability Assay in HEK293 cells - 40 hour (AID 1224874); details: RealTime-Glo luminescence; max response: stronger effect = lower value; further: nearly all actives have a fitted effect of over 50% in size
# Procedure, shortened: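 600 HEK293 cells per well, dispensed already mixed with RealTime-Glo MT reagents. Compound dosing came 5 h later. The same wells were read for luminescence at 0, 8, 16, 24, 32 and 40 h of exposure at 37 C.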
# [12] = A CellTox Green Cytotoxicity Assay to monitor cytotoxicity in HEK293 cells - 24 hour (AID 1224875); further: nearly all actives have a fitted effect of over 45% in size
# Procedure, shortened: as §3
# [13] = qHTS RealTime-Glo MT Cell Viability Assay in HepG2 cells - 32 hour (AID 1224877); further: nearly all actives have a fitted effect of over 55% in size
# Procedure, shortened: as §1
# [14] = A CellTox Green Cytotoxicity Assay to monitor cytotoxicity in HepG2 cells - 24 hour (AID 1224878); further: nearly all actives have a fitted effect of over 45% in size
# Procedure, shortened: (§5)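 First, HepG2 cells (600/well) mixed with reagent were plated; second, after 5 h at 37 C they received compounds via pintool; third, fluorescence was measured at 0 h through 40 h at 8 h intervals.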
# [15] = A CellTox Green Cytotoxicity Assay to monitor cytotoxicity in HepG2 cells - 40 hour (AID 1224879); further: nearly all actives have a fitted effect of over 40% in size; further: potency means the concentration at half of the fitted maximal effect
# Procedure, shortened: as §5
# [16] = qHTS RealTime-Glo MT Cell Viability Assay in HepG2 cells - 8 hour (AID 1224873); further: nearly all actives have a fitted effect of over 55% in size
# Procedure, shortened: as §4
# [17] = A CellTox Green Cytotoxicity Assay to monitor cytotoxicity in HepG2 cells - 16 hour (AID 1224876); further: nearly all actives have a fitted effect of over 45% in size
# Procedure, shortened: as §5
# [18] = qHTS assay to identify small molecule agonists of H2AX (AID 1224845; active means well fitted activation curve with a large enough effect in the signal ratio in the repeat runs, not every such curve was filed as active; the % refers to the signal ratio)
# Procedure, shortened: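 Wild-type CHO-K1 cells plated overnight, then exposed 3 hr at 37C to compounds at 15 concentrations (0.76% DMSO). Lysed, then HTRF anti-pH2AX(S139)-cryptate/anti-H2AX-d2 detection after 24 hr at room temperature; emissions 665 and 620 nm.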
# [19] = qHTS assay to identify small molecule agonists of the estrogen related receptor (ERR) signaling pathway from Tox21 library (AID 1224849; calls by dose curve; further: nearly all actives have a fitted effect of over 15% in size); details: ERR reporter cell line, ONE-Glo luciferase, 18 h; at 92.4 µM (top of the series)
# Procedure, shortened: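 Quantitative HTS in agonist format: NTP ERR cell line, compounds transferred in DMSO after 6 h plating, 18 h incubation at 37 C, ONE-Glo luminescence endpoint.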
Compound,Potency [1],outcome [2],Potency [3],Potency [4],outcome [5],Potency [6],Potency [7],outcome [8],Potency [9],outcome [10],max response [11],Potency [12],outcome [13],Potency [14],Potency [15],outcome [16],Potency [17],Potency [18],"activity change, positive = activation [19]"
Cc1cc(O)ccc1Cl,inactive,inactive,inactive,inactive,inactive,inactive,inactive,inactive,inactive,inactive,-0.728% and -2.63% and 0.546%,inactive,inactive,inactive,inactive,,,,
COS(=O)(=O)OC,inactive,inactive,inactive,,inactive,inactive,inactive,inactive,inactive,inactive,1.63% and 22.3%,inactive,inactive,inactive,inactive,inactive,inactive,,
O=S(=O)(O)OOS(=O)(=O)O,inactive,inactive,inactive,,inactive,inactive,inactive,inactive,inactive,inactive,2.97% [middle of 4 runs],inactive,inactive,inactive,inactive,inactive,inactive,,
COP(=S)(OC)SCN1C(=O)c2ccccc2C1=O,inactive,inactive,inactive,,inactive,,inactive,inactive,inactive,inactive,11.4% and 4.29% and 1.87%,inactive,inactive,inactive,inactive,inactive,,inactive,
COC(=O)Nc1cccc(OC(=O)Nc2cccc(C)c2)c1,inactive,inactive,inactive,inactive,inactive,inactive,inactive,inactive,inactive,inactive,3.85% and -5.62%,inactive,inactive,inactive,49 µM (active),inactive,inactive,,
Clc1cnc(Oc2ccc(Oc3ncc(Cl)cc3Cl)cc2)c(Cl)c1,inactive,,inactive,,inactive,,inactive,inactive,24.5 µM (active),inactive,-4.51% and -10.8%,,inactive,inactive,inactive,,inactive,,
OCCCCO,inactive,inactive,inactive,inactive,inactive,,inactive,inactive,inactive,inactive,2.32% and 1.82%,inactive,inactive,inactive,inactive,,inactive,,
CCNc1nc(Cl)nc(NC(C)C)n1,inactive,inactive,inactive,inactive,inactive,inactive,inactive,inactive,inactive,inactive,2.47% and -5.57%,inactive,inactive,inactive,inactive,,,,-5.74% and -1.44%
Nc1cc(Cl)cc(Cl)c1,inactive,inactive,inactive,,inactive,,inactive,inactive,inactive,inactive,-2.18% and 1.19%,inactive,inactive,inactive,inactive,inactive,,,
